Assay [1] concerns the target Paired box protein Pax-6 (Homo sapiens) (UniProt P26367). Kind of assay: ATG_Pax6_CIS: Attagene CIS-FACTORIAL HepG2 Assay for human Paired Box 6 (PAX6) (AID 2282956). The conditions noted are these: HepG2 CIS-FACTORIAL PAX6 reporter transcription, RNA readout; actives raise or lower the signal. Summed up:
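Read-out is reporter transcript level, measured by RT-PCR with fluorescent primer extension and capillary electrophoresis after 24 h dosing of transfected HepG2 cells. Activity in either direction fitted relative to DMSO control.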

Assay [2] in a line: ATG_PXRE_CIS: Attagene CIS-FACTORIAL HepG2 Assay for human Pregnane X Receptor Element (PXRE) (AID 2282957). The note with it: HepG2 Attagene CIS-FACTORIAL PXRE reporter, mRNA; actives raise or lower the signal. Put shortly: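 Reporter transcripts under endogenous PXR-responsive cis-regulation quantified from total RNA of transfected HepG2 cells 24 h post-dosing, via RT-PCR with fluorescent primer extension and capillary electrophoresis. Gain or loss of signal fitted against DMSO baseline.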

Assay [3] can be described thus: ATG_RORE_CIS: Attagene CIS-FACTORIAL HepG2 Assay for human RAR-related Orphan Receptor Element (RORE) (AID 2282959). The conditions noted are these: HepG2 Attagene cis-factorial RORE reporter, mRNA; actives raise or lower the signal. Put shortly: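 Transient MRTU transfection of human HepG2 liver cells (FuGene 6); 24 h compound exposure; TriZol RNA, oligo(dT) RT, PCR, FAM labeling, HpaI cut, CE fragment analysis. DMSO = negative control/baseline.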

Assay [4] can be described thus: ATG_Sox_CIS: Attagene CIS-FACTORIAL HepG2 Assay for human SRY-box transcription factor (SOX) (AID 2282960). The conditions noted are these: HepG2 Attagene cis-factorial SOX reporter, mRNA; actives raise or lower the signal. Summed up: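 Endogenous factor activity in human liver HepG2 cells carrying transfected cis-regulated reporter units. RNA taken 24 h post-dose, reverse-transcribed, PCR-amplified and sized by capillary electrophoresis. Gain or loss of signal fitted relative to DMSO.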

Assay [5] deals with Transcription factor Sp1 (Homo sapiens) (UniProt P08047). The experiment in a line: ATG_Sp1_CIS: Attagene CIS-FACTORIAL HepG2 Assay for human Specificity Protein 1 (Sp1) (AID 2282961). The note with it: HepG2 Sp1 cis-reporter transcription, actives raise or lower the signal. Summed up:
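Transient MRTU-transfected HepG2, 24 h compound exposure. Total RNA → oligo(dT) RT → PCR of reporter → 6-FAM primer extension → HpaI digest → CE. Endpoint fitted both directions vs DMSO.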

Assay [6] can be described thus: ATG_SREBP_CIS: Attagene CIS-FACTORIAL HepG2 Assay for human Sterol Regulatory Element Binding (SREBP) (AID 2282962). The conditions noted are these: HepG2 Attagene cis-factorial SREBP reporter, mRNA; actives raise or lower the signal. Put shortly: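 Endogenous SREBP activity read as cis-element-driven reporter transcript in transiently transfected HepG2, 24 h post-dosing; quantified via RT-PCR plus capillary electrophoresis of fluorescent fragments. Gain or loss of signal fitted relative to DMSO baseline.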

For assay [7], the target named is Signal transducer and activator of transcription 3 (Homo sapiens) (UniProt P40763). The experiment in a line: ATG_STAT3_CIS: Attagene CIS-FACTORIAL HepG2 Assay for human Signal Transducer and Activator of Transcription 3 (STAT3) (AID 2282963). The conditions noted are these: HepG2, Attagene cis-factorial STAT3 reporter transcription; actives raise or lower the signal. Summed up: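 Fluorescence intensity of 6-FAM-labelled reporter fragments, separated by capillary electrophoresis after RT-PCR, gave the signal. Cells were HepG2 transfected with cis-element reporter units and treated 24 h; fitting was bidirectional relative to DMSO.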

The nature of assay [8]: ATG_TA_CIS: Attagene CIS-FACTORIAL HepG2 Assay for human TA Basal Promoter (AID 2282964). The note with it: HepG2 Attagene CIS-factorial TA basal promoter reporter; actives raise or lower the signal. Put shortly: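 Multiplexed mRNA reporter assay, HepG2, 24 h. Reporter cDNA amplified, 6-FAM primer-extended, HpaI-cut, CE-sized; DMSO = negative control and baseline.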
Assay [9] can be described thus: ATG_TCF_b_cat_CIS: Attagene CIS-FACTORIAL HepG2 Assay for human T-Cell-Factor with beta-catenin (TCF/b-cat) (AID 2282965). The conditions noted are these: HepG2 TCF/beta-catenin cis-reporter transcription, actives raise or lower the signal. Put shortly:
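HepG2 cells transiently transfected with cis-promoter-driven multiplexed reporter units; reporter mRNA measured 24 h after dosing by RT-PCR, FAM labelling, HpaI digestion and capillary electrophoresis. Bidirectional fitting relative to DMSO baseline.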

Assay [10] in a line: ATG_TAL_CIS: Attagene CIS-FACTORIAL HepG2 Assay for human TAL Basal Promoter (AID 2282966).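 Further: background control endpoint measuring basal TAL promoter reporter mRNA not a specific factor.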 The note with it: HepG2 Attagene cis-factorial TAL promoter reporter; actives raise or lower the signal. Summed up: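 Background-control endpoint: basal TAL promoter reporter transcripts in transiently transfected HepG2, measured 24 h after dosing. Read-out by RT-PCR with fluorescent primer extension and capillary electrophoresis; gain or loss of signal fitted relative to DMSO.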

Assay [11] in a line: ATG_TGFb_CIS: Attagene CIS-FACTORIAL HepG2 Assay for human Transforming Growth Factor (TGF) (AID 2282967). The note with it: HepG2 Attagene CIS TGFb reporter, mRNA transcription; actives raise or lower the signal. Put shortly: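 Transcript-level reporter readout: HepG2 transfectants, 24 h exposure, RNA to cDNA, reporter-specific PCR, fluorescent primer extension, capillary sizing against ROX standards. Gain- or loss-of-signal relative to DMSO.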

The nature of assay [12]: ATG_VDRE_CIS: Attagene CIS-FACTORIAL HepG2 Assay for human Vitamin D Receptor Element (VDRE) (AID 2282968). The note with it: HepG2 VDRE cis-reporter transcription, actives raise or lower the signal. Summed up:
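Compounds were applied for 24 h to HepG2 cells transfected with promoter-regulated reporter units. Total RNA was reverse-transcribed, and reporter amplicons were fluorescently labelled and sized by capillary electrophoresis.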

Assay [13] has as its target X-box-binding protein 1 (Homo sapiens) (UniProt P17861). The experiment in a line: ATG_Xbp1_CIS: Attagene CIS-FACTORIAL HepG2 Assay for human X-box Binding Protein 1 (XBP1) (AID 2282972). The note with it: HepG2 XBP1 cis-element reporter, Attagene multiplex; actives raise or lower the signal. Put shortly:
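Reporter transcripts were quantified by RT-PCR with fluorescent primer extension and capillary electrophoresis after 24 h chemical exposure. Cells: transiently transfected HepG2 carrying cis-regulated reporter constructs; data fitted bidirectionally relative to DMSO.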

The nature of assay [14]: ATG_M_19_TRANS: Attagene TRANS-FACTORIAL HepG2 Assay for M19 Transcription Factor (Internal Marker) (AID 2282974; active means hit-call score of the fitted dose curve at least 0.9, where 1 is the maximum). The conditions noted are these: HepG2 Attagene TRANS-FACTORIAL M19 internal marker reporter. Put shortly: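 Fluorescence of 6-FAM-labelled reporter cDNA fragments, separated by capillary electrophoresis, served as the readout. These derived from HepG2 cells carrying transfected GAL4-UAS reporter units after 24 h dosing, with DMSO as negative control.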

The target of assay [15] is Nuclear receptor subfamily 1 group I member 3 (Homo sapiens) (UniProt Q14994). The experiment in a line: ATG_CAR_TRANS: Attagene TRANS-FACTORIAL HepG2 Assay for human Constitutive Androstane Receptor (CAR) (AID 2282969; active means hit-call score of the fitted dose curve at least 0.9, where 1 is the maximum;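 further: activators raise reporter mRNA above DMSO so AC50 marks induction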). The note with it: HepG2 Attagene TRANS-FACTORIAL CAR reporter. Put shortly: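 Transiently transfected HepG2, multiplex TRANS reporters (CAR-Gal4 chimera driving GAL4-UAS reporter). 24 h dosing. Readout: reporter transcript by RT-PCR + capillary electrophoresis, fluorescence intensity; positive direction vs DMSO.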

Assay [16] is described as follows: ATG_GAL4_TRANS: Attagene TRANS-FACTORIAL HepG2 Assay for GAL4 (Internal Marker) (AID 2282976; active means hit-call score of the fitted dose curve at least 0.9, where 1 is the maximum). The conditions noted are these: HepG2 Attagene TRANS GAL4 internal marker reporter. Summed up:
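In transfected human HepG2 liver cells dosed 24 h, GAL4 reporter mRNA serves as a baseline marker. Detection by RT-PCR with fluorescent capillary electrophoresis, activity fitted upward relative to DMSO.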

Assay [17] deals with Steroid hormone receptor ERR1 (Homo sapiens) (UniProt P11474). The experiment in a line: ATG_ERRa_TRANS: Attagene TRANS-FACTORIAL HepG2 Assay for human Estrogen-Related Receptor alpha (ERRa) (AID 2282971; active means hit-call score of the fitted dose curve at least 0.9, where 1 is the maximum). The note with it: HepG2 Attagene TRANS reporter, ERRa transactivation. Put shortly:
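Reporter transcripts from ERRa-Gal4 chimera activity measured in transiently transfected human HepG2 cells 24 hours after dosing, using RT-PCR with 6-FAM primer extension, HpaI digestion and capillary electrophoresis; DMSO is baseline.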

Assay [18] has as its target Estrogen-related receptor gamma (Homo sapiens) (UniProt P62508). The experiment in a line: ATG_ERRg_TRANS: Attagene TRANS-FACTORIAL HepG2 Assay for human Estrogen-Related Receptor gamma (ERRg) (AID 2282977; active means hit-call score of the fitted dose curve at least 0.9, where 1 is the maximum;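 further: hits increase reporter signal over DMSO so potencies reflect activators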). The note with it: HepG2 Attagene TRANS reporter, ERRg transactivation. Summed up: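 Induction of reporter transcripts through a chimeric NR-Gal4 protein is quantified in transfected human HepG2 liver cells after 24 h chemical exposure, using RT-PCR with capillary electrophoresis detection and DMSO as baseline.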

Assay [19] can be described thus: ATG_PPRE_CIS: Attagene CIS-FACTORIAL HepG2 Assay for human Peroxisome Proliferator-activated Response Element (PPRE) (AID 2282958). The note with it: HepG2 PPRE cis-element reporter, Attagene transcription factor profiling; actives raise or lower the signal. Summed up: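 HepG2, transient MRTU transfection (cis promoter elements, endogenous TFs). 24 h dosing. RNA → oligo(dT) RT → PCR → 6-FAM primer extension → HpaI digest → CE. Bidirectional fit vs DMSO.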

Each structure is given as a SMILES string. Inconclusive results are not listed. Calls of active or inactive are those of the source. How the source made its calls, unless noted: active means hit-call score of the fitted dose curve at least 0.9, where 1 is the maximum; inactive means score below 0.9.

Chain of X-box-binding protein 1 (Homo sapiens) (P17861 whole entry, looked up): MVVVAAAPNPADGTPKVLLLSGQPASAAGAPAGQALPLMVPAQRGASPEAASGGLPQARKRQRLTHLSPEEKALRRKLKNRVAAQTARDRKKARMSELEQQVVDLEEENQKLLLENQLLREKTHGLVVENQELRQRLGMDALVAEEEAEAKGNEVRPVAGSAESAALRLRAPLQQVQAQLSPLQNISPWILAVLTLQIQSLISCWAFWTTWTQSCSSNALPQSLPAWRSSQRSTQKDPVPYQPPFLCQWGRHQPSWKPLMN
Chain of Transcription factor Sp1 (Homo sapiens) (P08047 whole entry, looked up): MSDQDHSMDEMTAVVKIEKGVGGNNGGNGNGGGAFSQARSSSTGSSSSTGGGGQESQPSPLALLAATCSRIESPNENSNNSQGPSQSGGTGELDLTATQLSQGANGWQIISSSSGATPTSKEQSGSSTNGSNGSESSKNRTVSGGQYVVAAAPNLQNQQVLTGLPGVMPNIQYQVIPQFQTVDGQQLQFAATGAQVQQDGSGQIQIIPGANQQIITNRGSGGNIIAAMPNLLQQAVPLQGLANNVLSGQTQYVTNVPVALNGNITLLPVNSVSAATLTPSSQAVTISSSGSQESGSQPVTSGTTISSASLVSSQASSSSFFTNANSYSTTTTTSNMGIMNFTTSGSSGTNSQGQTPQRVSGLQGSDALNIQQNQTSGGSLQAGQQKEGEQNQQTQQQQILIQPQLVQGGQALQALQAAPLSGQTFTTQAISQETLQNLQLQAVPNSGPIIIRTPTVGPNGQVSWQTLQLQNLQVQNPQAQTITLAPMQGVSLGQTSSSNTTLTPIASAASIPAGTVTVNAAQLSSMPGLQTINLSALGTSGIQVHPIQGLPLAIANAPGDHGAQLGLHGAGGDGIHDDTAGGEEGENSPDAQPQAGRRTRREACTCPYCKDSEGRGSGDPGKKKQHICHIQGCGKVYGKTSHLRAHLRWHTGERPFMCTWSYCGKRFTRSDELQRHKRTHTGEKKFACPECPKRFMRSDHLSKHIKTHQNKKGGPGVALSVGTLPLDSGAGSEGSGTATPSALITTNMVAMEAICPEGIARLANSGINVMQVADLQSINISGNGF
Chain of Signal transducer and activator of transcription 3 (Homo sapiens) (P40763 whole entry, looked up, the tested form may be a part): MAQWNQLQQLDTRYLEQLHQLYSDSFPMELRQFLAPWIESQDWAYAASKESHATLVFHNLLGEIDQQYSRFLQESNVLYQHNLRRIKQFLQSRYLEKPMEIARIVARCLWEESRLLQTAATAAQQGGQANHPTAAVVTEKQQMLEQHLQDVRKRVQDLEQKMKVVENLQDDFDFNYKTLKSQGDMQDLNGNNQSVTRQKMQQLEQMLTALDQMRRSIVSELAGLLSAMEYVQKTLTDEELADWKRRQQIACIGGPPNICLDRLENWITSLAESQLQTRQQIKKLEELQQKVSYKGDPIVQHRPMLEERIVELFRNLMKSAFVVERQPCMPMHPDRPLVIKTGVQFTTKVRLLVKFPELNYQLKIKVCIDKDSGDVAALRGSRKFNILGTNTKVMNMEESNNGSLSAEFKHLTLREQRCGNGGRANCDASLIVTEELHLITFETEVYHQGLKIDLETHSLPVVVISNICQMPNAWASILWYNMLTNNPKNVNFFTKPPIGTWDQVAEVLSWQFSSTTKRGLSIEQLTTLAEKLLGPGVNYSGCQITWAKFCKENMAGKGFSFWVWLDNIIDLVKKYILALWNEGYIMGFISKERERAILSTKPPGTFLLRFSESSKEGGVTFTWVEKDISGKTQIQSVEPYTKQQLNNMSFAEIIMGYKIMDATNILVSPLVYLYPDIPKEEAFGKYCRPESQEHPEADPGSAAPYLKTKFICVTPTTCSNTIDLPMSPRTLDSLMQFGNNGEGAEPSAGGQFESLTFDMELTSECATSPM
Chain of Paired box protein Pax-6 (Homo sapiens) (P26367 whole entry, looked up): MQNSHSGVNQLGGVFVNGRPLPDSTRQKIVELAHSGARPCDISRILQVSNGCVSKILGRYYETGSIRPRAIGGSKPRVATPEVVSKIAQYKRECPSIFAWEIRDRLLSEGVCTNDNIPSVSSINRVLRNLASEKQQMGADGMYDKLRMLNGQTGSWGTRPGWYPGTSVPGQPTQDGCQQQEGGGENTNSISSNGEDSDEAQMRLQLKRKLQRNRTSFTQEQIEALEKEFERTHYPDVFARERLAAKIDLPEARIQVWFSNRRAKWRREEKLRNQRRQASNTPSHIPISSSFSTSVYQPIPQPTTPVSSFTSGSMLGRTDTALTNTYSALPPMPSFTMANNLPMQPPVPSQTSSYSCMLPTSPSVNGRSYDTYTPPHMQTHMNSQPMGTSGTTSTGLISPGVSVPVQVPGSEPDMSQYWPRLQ
Chain of Nuclear receptor subfamily 1 group I member 3 (Homo sapiens) (Q14994 whole entry, looked up, the tested form may be a part): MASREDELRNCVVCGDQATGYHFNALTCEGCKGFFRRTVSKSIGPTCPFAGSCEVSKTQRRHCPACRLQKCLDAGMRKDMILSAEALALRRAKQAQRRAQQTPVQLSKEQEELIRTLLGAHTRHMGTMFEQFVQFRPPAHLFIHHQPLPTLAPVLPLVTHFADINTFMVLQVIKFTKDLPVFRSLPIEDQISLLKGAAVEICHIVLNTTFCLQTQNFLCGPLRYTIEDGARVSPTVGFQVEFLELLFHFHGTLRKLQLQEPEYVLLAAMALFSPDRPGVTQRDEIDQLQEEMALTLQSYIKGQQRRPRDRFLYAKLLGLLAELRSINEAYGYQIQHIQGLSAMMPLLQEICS
Chain of Estrogen-related receptor gamma (Homo sapiens) (P62508 whole entry, looked up, the tested form may be a part): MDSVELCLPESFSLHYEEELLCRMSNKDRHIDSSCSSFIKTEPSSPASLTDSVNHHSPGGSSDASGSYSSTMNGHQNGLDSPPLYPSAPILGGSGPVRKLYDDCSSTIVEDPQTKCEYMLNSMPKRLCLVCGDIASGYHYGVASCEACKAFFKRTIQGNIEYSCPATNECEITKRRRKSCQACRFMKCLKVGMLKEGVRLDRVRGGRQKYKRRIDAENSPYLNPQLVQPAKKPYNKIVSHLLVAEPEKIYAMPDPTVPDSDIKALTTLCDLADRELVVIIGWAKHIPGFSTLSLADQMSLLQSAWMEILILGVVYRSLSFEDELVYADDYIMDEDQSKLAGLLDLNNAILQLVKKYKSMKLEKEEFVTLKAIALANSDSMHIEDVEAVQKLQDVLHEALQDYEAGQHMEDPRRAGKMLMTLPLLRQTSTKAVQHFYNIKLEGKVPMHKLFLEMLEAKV
Chain of Steroid hormone receptor ERR1 (Homo sapiens) (P11474 whole entry, looked up, the tested form may be a part): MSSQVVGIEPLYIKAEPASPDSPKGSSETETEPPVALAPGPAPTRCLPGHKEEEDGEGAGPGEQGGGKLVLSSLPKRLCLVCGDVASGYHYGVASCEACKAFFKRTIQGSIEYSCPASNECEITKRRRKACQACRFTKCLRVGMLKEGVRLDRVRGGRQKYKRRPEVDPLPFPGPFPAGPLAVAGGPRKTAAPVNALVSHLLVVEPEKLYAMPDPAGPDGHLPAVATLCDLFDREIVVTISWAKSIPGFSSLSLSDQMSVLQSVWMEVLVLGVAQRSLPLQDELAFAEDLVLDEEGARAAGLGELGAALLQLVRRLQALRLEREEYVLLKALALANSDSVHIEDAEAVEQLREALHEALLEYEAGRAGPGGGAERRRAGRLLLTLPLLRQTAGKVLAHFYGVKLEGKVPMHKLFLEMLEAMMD

Take `CCC[CH2][Sn]([Cl])([CH2]CCC)[CH2]CCC`: the AC50 (commonly the concentration giving half of the maximal activity seen) was 0.678 µM (active) in assay [1]; 0.412 µM (active) in assay [5]; 0.698 µM (active) in [8]; 0.591 µM (active) in [9]; 0.412 µM (active) in assay [12]; 0.639 µM (active) in assay [13]. Also, the compound was classed as inactive in assay [2], in [3], in [4], in [6], in assay [7] and in assay [10]. In addition, the call in [11] and in assay [14] was inactive.

Turning to `Nc1ccc(Cl)cc1N`, the AC50 in [1] is 27.4 µM (active); in assay [2], 26.1 µM (active); in [3] it was 27.7 µM (active); in assay [4], 26.8 µM (active); in assay [8], 9.74 µM (active); in assay [12], 27.3 µM (active). Further, in assay [13], the concentration at half-maximal activity (AC50) was 21 µM (active). Further, the call in [5], in [6], in assay [7], in assay [9], in assay [10] and in [11] was inactive. Further, the call in assay [15] and in assay [16] was inactive.

As for `CN(C)c1ccccc1`, the compound was classed as inactive in [1], in assay [2], in [4], in [5], in [6] and in assay [7]. Further, the outcome in [8], in assay [9], in assay [10], in assay [11], in assay [12] and in assay [17] was inactive. In addition, the call in assay [13], in assay [16] and in assay [18] was inactive.

For `CN(C)[C@@H]1C(=O)C(C(N)=O)=C(O)[C@@]2(O)C(=O)C3=C(O)c4c(O)cccc4[C@@](C)(O)[C@H]3C[C@@H]12`, the result in assay [1], in assay [19], in [4], in assay [5], in assay [6] and in [7] was inactive. In addition, the result in assay [8], in assay [9], in assay [10], in assay [11], in [13] and in assay [14] was inactive. Besides, in assay [2], the AC50 was 27.6 µM (active).

Consider `CC(C)(C)OOC(C)(C)CCC(C)(C)OOC(C)(C)C`, for which the compound was classed as inactive in assay [1], in assay [3], in [4], in [7], in [8] and in [9]. Besides, the compound was called inactive in [10], in [11], in assay [12], in assay [15], in assay [17] and in [13]. Also, the outcome in [18] was inactive. Further, the values for the AC50 in assay [2], in assay [5] and in assay [6] were 8.34 µM (active), 177 µM (active) and 38 µM (active), respectively.

The record behind these values is PubChem BioAssay (EPA / NIEHS).
